# Results reported in PubChem BioAssay (EPA / NIEHS).
# “And” between values parts separate entries of the source, which are not always exact repeats. Equal values may be shown once. Results filed as inconclusive are left out. Where a structure was tested more than once in an assay, its records may differ in their call. The source made the active and inactive calls. How the source made its calls, unless noted: active means hit-call score of the fitted dose curve at least 0.9, where 1 is the maximum; inactive means score below 0.9.
# Key:
# [1] = CCTE_Shafer_MEA_dev_per_network_spike_spike_number_mean: CCTE's Neural Network Formation Assay for Mean Number of Spikes in a Network Spike, Shafer Lab (AID 2284053);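 on AC50: fitted as decrease in spikes per network spike relative to DMSO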
# Method in brief: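 Continuous twelve-day exposure of developing rat cortical networks grown over 16 microelectrodes per well; spontaneous firing is captured at four time points, and the per-network-spike spike number is integrated over development by trapezoidal AUC.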
# [2] = CCTE_Shafer_MEA_dev_per_network_spike_spike_percent: CCTE's Neural Network Formation Assay for Percent of Spikes in a Network Spike, Shafer Lab (AID 2284054)
# Method in brief: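 Metric: fraction of spikes falling in a 0.05 s window at network-spike peaks. Recordings were made on days 5, 7, 9 and 12 and collapsed by trapezoidal AUC. Cultures were rat cortical neurons on MEA plates, dosed continuously from plating, re-dosed at media changes.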
# [3] = UKN5_HCS_SBAD2_cell_viability: Viability Assessment in the University of Konstanz (UKN) Leist Lab Neurite Outgrowth Assay in human iPSC-derived immature Dorsal Root Ganglia Neurons (UKN5) (AID 2284056)
# Method in brief: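 iPSC-derived immature peripheral neurons (SBAD2) seeded on Matrigel with CHIR99021, SU5402 and DAPT, dosed 1 h later for 24 h. Viability from Hoechst H-33342 and calcein-AM live staining, high-content imaging; bidirectional fit versus DMSO.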
# [4] = CCTE_Shafer_MEA_acute_AB: CCTE's Alamar Blue Assay for Cytotoxicity in the Neural Acute Assay, Shafer Lab (AID 2284069; active means hit-call score of the fitted dose curve at least 0.9, where 1 is the maximum;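 further: active compounds lower the viability signal compared with DMSO wells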)
# Method in brief: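 Metabolic activity in chemically exposed rat cortical neurons (MEA cultures, day 13/15 post-plating) measured via CellTiter Blue resazurin reduction, 544/590 nm fluorescence; fitted relative to DMSO, with signal loss indicating reduced viability.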
# [5] = UKN5_HCS_SBAD2_neurite_outgrowth: University of Konstanz (UKN) Leist Lab Neurite Outgrowth Assay in human iPSC-derived immature Dorsal Root Ganglia Neurons (UKN5) (AID 2284070); conditions: actives raise or lower the signal
# Method in brief: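 Neurite outgrowth is quantified as calcein-AM-labelled neurite area in human iPSC-derived peripheral neurons treated for 24 h, starting 1 h after plating in medium with CHIR99021 (1.5 uM), SU5402 (5 uM) and DAPT (5 uM).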
# [6] = CCTE_Shafer_MEA_dev_AB: CCTE's Alamar Blue Assay for Cytotoxicity in the Neural Network Formation Assay, Shafer Lab (AID 2284083; active means hit-call score of the fitted dose curve at least 0.9, where 1 is the maximum;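 further: twelve days of exposure from plating with re-dosing on DIV 5 and 9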)
# Method in brief: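 Fluorescent resazurin reduction serves as the viability read-out, with DMSO as negative control and baseline. Cells were primary rat cortical neurons grown on MEA plates and dosed from day 0 to day 12, treatment renewed on DIV 5 and 9.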
# [7] = CCTE_Shafer_MEA_acute_LDH: CCTE's Lactate Dehydrogenase Assay for Cytotoxicity in the Neural Acute Assay, Shafer Lab (AID 2284086; active means hit-call score of the fitted dose curve at least 0.9, where 1 is the maximum;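 further: active means LDH release rises above DMSO vehicle level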)
# Method in brief: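 Cytotoxicity readout: spectrophotometric LDH activity in supernatant of rat primary cortical neurons, post-plating day 13 or 15, sampled after 40 min compound exposure; signal gain relative to DMSO baseline.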
# [8] = CCTE_Shafer_MEA_dev_mutual_information_norm: CCTE's Neural Network Formation Assay for Mutual Information Normalization, Shafer Lab (AID 2284091);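 on AC50: mutual information between electrodes summarised as area under curve across four recording days; potency is for a decrease in mutual information relative to DMSO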
# Method in brief: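 Shared information across electrodes, tracked on days 5, 7, 9 and 12 of network development and collapsed as trapezoidal area under the curve. Rat cortical cultures were treated continuously from plating, with treatment renewed at feeds on DIV 5 and 9; DMSO baseline, negative-direction fit.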
# [9] = CCTE_Shafer_MEA_dev_correlation_coefficient_mean: CCTE's Neural Network Formation Assay for Mean Correlation Coefficient, Shafer Lab (AID 2284093);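 on AC50: well mean pairwise spike train correlation integrated as AUC over recording days 5 to 12; potency fitted for loss of correlation relative to DMSO vehicle wells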
# Method in brief: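 Read-out: well-mean correlation coefficient of spike trains between electrode pairs, collapsed over four recording days as trapezoidal area-under-the-curve. Developing rat cortical neuron networks grown on MEAs received test chemical continuously from plating.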
# [10] = UKN2_HCS_IMR90_neural_migration: University of Konstanz (UKN) Leist Lab Neural Crest Cell Migration Assay in human induced IMR90 Pluripotent Stem Cells (UKN2) (AID 2284204); conditions: actives raise or lower the signal
# Method in brief: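 High-content imaging of calcein-AM and Hoechst stained cells quantifies migration into a stopper-defined gap after 24 h compound exposure. Neural crest cells from IMR90 iPSC migrated 24 h in EGF/FGF N2-S medium before dosing; DMSO baseline.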
# [11] = UKN4_HCS_LUHMES_neurite_outgrowth: University of Konstanz (UKN) Leist Lab Neurite Outgrowth Assay in human LUHMES cells (UKN4) (AID 2284206); conditions: actives raise or lower the signal
# Method in brief: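 Neurite area in dopaminergic-model LUHMES neurons is measured by high-content imaging of calcein-AM after 24 h treatment starting shortly after day-2 replating; Hoechst staining tracks viability.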
# [12] = IUF_NPC1b_proliferation_BrdU_72hr: Leibniz Research Institute for Environmental Medicine (IUF) 72-hour Neural Progenitor Cell Bromodeoxyuridine (BrdU) Proliferation Assay (NPC1b) (AID 2284207)
# Method in brief: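 Human fetal cortex-derived (GW 16-19) neural progenitor spheres, 0.25-0.35 mm, one per well in EGF/FGF proliferation medium, exposed to compound for 72 h at 37C, pH 7.2-7.6. BrdU incorporation over the final 16 h read by luminescence ELISA, relative to DMSO.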
# [13] = IUF_NPC1a_proliferation_area_72hr: Leibniz Research Institute for Environmental Medicine (IUF) 72-hour Neural Progenitor Cell Proliferation Area Assay (NPC1a) (AID 2284208)
# Method in brief: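 Proliferation is scored as sphere area gain in primary human fetal neural progenitors treated for 72 h in EGF/FGF-containing medium. Viability, LDH and BrdU readouts come from the same wells.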
# [14] = IUF_NPC1_viability_72hr: Viability Assessment at 72 hours in the Leibniz Research Institute for Environmental Medicine (IUF) Neural Progenitor Cell Proliferation Assay (NPC1) (AID 2284209)
# Method in brief: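 Three-day continuous exposure of human neural progenitor spheres under EGF/FGF-driven proliferation; cell viability scored by alamar blue signal versus DMSO.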
# [15] = CCTE_Mundy_HCI_Cortical_Synap_Neur_Matur_BPCount: CCTE's Synaptogenesis and Neurite Maturation Assay in rat cortical cells for Branch Point Count, Mundy Lab (AID 2284211)
# Method in brief: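 In this multiplexed morphology assay, cortical cells from rat receive chemicals at DIV 7 and are fixed at DIV 12, then immunostained and imaged; branch points are counted, with DMSO as baseline.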
# [16] = CCTE_Mundy_HCI_Cortical_NOG_NeuriteCount: CCTE's Neurite Outgrowth Assay in rat cortical cells for Neurite Count, Mundy Lab (AID 2284212);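 further: cells fixed about two days after chemical exposure began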
# Method in brief: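 Rat cortical primary cells; compound added 2 h post-plating, 1/10 dilution of working solution. Anti-betaIII-tubulin/AF488 ICC; ArrayScan neurite count vs DMSO.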
# [17] = CCTE_Mundy_HCI_Cortical_NOG_NeuriteLength: CCTE's Neurite Outgrowth Assay in rat cortical cells for Neurite Length, Mundy Lab (AID 2284213)
# Method in brief: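 First, rat primary cortical cells were plated and, 2 h later, given test chemical as a 1/10 dilution. Finally, βIII-tubulin immunostaining enabled automated imaging of neurite length.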
# [18] = CCTE_Mundy_HCI_Cortical_Synap_Neur_Matur_NeuriteSpotCountPerNeuron: CCTE's Synaptogenesis and Neurite Maturation Assay in rat cortical cells for Neurite Spot Count per Neuron Count, Mundy Lab (AID 2284215)
# Method in brief: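 Synapse density is scored as synaptophysin spots along neurites per neuron in fixed rat cortical neurons, measured at DIV 12 after chemical dosing at DIV 7. DMSO is the negative control and activity baseline.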
# DIO3 (gene 1735) = assay: CCTE_GLTED_hDIO3: CCTE's human Deiodinase 3 (DIO3) Inhibition Assay, Great Lakes Toxicology and Ecology Division (GLTED) Lab (AID 2284055; active means hit-call score of the fitted dose curve at least 0.9, where 1 is the maximum;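 further: potency is for inhibition seen as loss of released iodide signal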)
# Method in brief: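 Steps: incubate adenovirus-produced hDIO3 with chemical for 3 hours; detect freed iodide via cerium-arsenic Sandell-Kolthoff colorimetry; compare with DMSO baseline.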
smiles,measurement,setting,value
CCOP(=O)(OCC)Oc1nc(Cl)c(Cl)cc1Cl,AC50,[1],3.09 µM (active) and 15 µM (active)
same,outcome,[1],inactive
same,AC50,[2],7.07 µM (active)
same,outcome,[2],inactive
same,AC50,[3],18.3 µM (active)
same,outcome,[4],inactive
same,AC50,[5],14.6 µM (active)
same,AC50,[6],9.43 µM (active) and 334 nM (active)
same,outcome,[6],inactive
same,outcome,[7],inactive
same,AC50,[8],872 nM (active) and 2.17 µM (active)
same,outcome,[8],inactive
same,AC50,[9],5.46 µM (active) and 7.1 µM (active)
same,outcome,[9],inactive
same,outcome,[10],inactive
same,outcome,[11],inactive
same,outcome,[12],inactive
same,AC50,[13],8.27 µM (active)
same,outcome,[14],inactive
same,outcome,[15],inactive
same,outcome,[16],inactive
same,outcome,[17],inactive
same,AC50,[18],9.92 µM (active)
same,outcome,[18],inactive
COP(=S)(OC)Oc1ccc([N+](=O)[O-])c(C)c1,outcome,[1],inactive
same,outcome,[2],inactive
same,outcome,[6],inactive
same,outcome,[8],inactive
same,outcome,[9],inactive
CC1(C)C(C=C(Cl)Cl)C1C(=O)OC(C#N)c1cccc(Oc2ccccc2)c1 (configuration not stated),AC50,[1],6.97 µM (active)
same,outcome,[1],inactive
same,AC50,[2],8.41 µM (active)
same,outcome,[2],inactive
same,outcome,[4],inactive
same,outcome,[6],inactive
same,outcome,[7],inactive
same,AC50,[8],1.43 µM (active)
same,outcome,[8],inactive
same,AC50,[9],3.6 µM (active)
same,outcome,[9],inactive
same,outcome,[12],inactive
same,outcome,[13],inactive
same,outcome,[14],inactive
same,AC50,[15],0.00451 µM (active)
same,outcome,[16],inactive
same,outcome,[17],inactive
same,outcome,[18],inactive
CC1(C)C(C(=O)OC(C#N)c2cccc(Oc3ccccc3)c2)C1(C)C (configuration not stated),AC50,[1],10 µM (active)
same,AC50,[2],4.54 µM (active)
same,AC50,[6],1.98 µM (active)
same,AC50,[8],1.01 µM (active)
same,AC50,[9],4.17 µM (active)
CC(C)=CC1C(C(=O)OCc2coc(Cc3ccccc3)c2)C1(C)C (configuration not stated),outcome,[1],inactive
same,outcome,[2],inactive
same,AC50,DIO3 (gene 1735),40.5 µM (active)
same,outcome,[4],inactive
same,outcome,[6],inactive
same,outcome,[7],inactive
same,outcome,[8],inactive
same,outcome,[9],inactive
CCSC(=O)N1CCCCCC1,outcome,[1],inactive
same,outcome,[2],inactive
same,outcome,[6],inactive
same,outcome,[8],inactive
same,outcome,[9],inactive
same,outcome,[10],inactive
same,outcome,[12],inactive
same,outcome,[13],inactive
same,outcome,[14],inactive
same,outcome,[16],inactive
same,outcome,[17],inactive
same,outcome,[18],inactive
